Methyltransferases – Primary Screen for Target Class Profiling of Small Molecule Inhibitors of Methyltransferases. 3.9% of 25,000 active. purified enzyme, MTase-Glo SAH luminescence; active compounds read low. calls only at 40 µM; call rule not given here
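Each enzyme was assayed with SAM and its substrate. SAH formation detected by MTase-Glo luminescence; single-point 40 uM screen[…].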
Large screens that a line does not name were inactive. The entries come from a sample that favours hits as a whole.

Cc1cccc(NC(=O)N2Cc3ccccc3-n3cccc3C2c2ccc(N(C)C)cc2)c1C (stereo unspecified)	none
O=C(Nc1ccc(F)cc1)N1Cc2ccccc2-n2cccc2C1c1ccc(F)cc1 (stereo unspecified)	none
CC1c2cccn2-c2ccccc2CN1C(=O)Nc1ccccc1 (stereo unspecified)	none
CSc1ccc(C2c3cccn3-c3ccccc3CN2C(=O)Nc2ccc(C)c(Cl)c2)cc1 (stereo unspecified)	none
Cc1ccc(C2c3cccn3-c3ccccc3CN2C(=O)Nc2ccc(C)c(Cl)c2)cc1 (stereo unspecified)	none
COc1ccc(C2c3cccn3-c3ccccc3CN2C(=O)NCCC(C)C)cc1OC (stereo unspecified)	none
CCOc1ccccc1NC(=O)N1Cc2ccccc2-n2cccc2C1c1ccccc1 (stereo unspecified)	none
O=c1ccc2[nH]cc(C3=CCNCC3)c2[nH]1	Methyltransferases active
COC(=O)c1ccc(Cl)cc1NC(=O)N1Cc2ccccc2-n2cccc2C1C (stereo unspecified)	none
Cc1ccccc1C1c2cccn2-c2ccccc2CN1C(=O)Nc1cccc(Cl)c1C (stereo unspecified)	none
CN1CCc2cc(O)cc3c2[C@H]1Cc1ccc(O)c(O)c1-3	Methyltransferases active
CN1CCC[C@@H]1Cc1c[nH]c2ccc(Nc3ncccc3[N+](=O)[O-])cc12	Methyltransferases active
CC1CCCC(O)CC(=O)Cc2cc(O)cc(O)c2C(=O)O1 (stereo unspecified)	none
CCC1c2cccn2-c2ccccc2CN1C(=O)NCc1cccc(OC)c1 (stereo unspecified)	none
CCc1ccc(NC(=O)N2Cc3ccccc3-n3cccc3C2c2ccc(OC)cc2)cc1 (stereo unspecified)	none
O=C(Nc1ccc(F)cc1F)N1Cc2ccccc2-n2cccc2C1c1ccc(F)cc1 (stereo unspecified)	none
COc1ccc(C2c3cccn3-c3ccccc3CN2C(=O)Nc2ccc(F)cc2F)cc1OC (stereo unspecified)	none
CC1c2cccn2-c2ccccc2CN1C(=O)NCc1ccco1 (stereo unspecified)	none
COc1ccc(CNC(=O)/C=C/c2ccc3[nH]cc(CCN(C)C)c3c2)cc1	Methyltransferases active
COc1ccc(NC(=O)N2Cc3ccccc3-n3cccc3C2c2ccc(C)cc2)cc1 (stereo unspecified)	none
N#Cc1ccc(N2CCN(C(=O)COc3ccc4[nH]cc(CCN)c4c3)CC2)cc1	Methyltransferases active
CCOc1ccccc1NC(=O)N1Cc2ccccc2-n2cccc2C1c1ccccc1Cl (stereo unspecified)	none
Cc1cc(NC(=O)N2Cc3ccccc3-n3cccc3C2c2cccs2)ccc1Br (stereo unspecified)	none
CCC1c2cccn2-c2ccccc2CN1C(=O)NCCCOC (stereo unspecified)	none
CC(C)C1c2cccn2-c2ccccc2CN1C(=O)Nc1ccccc1C(F)(F)F (stereo unspecified)	none
COc1cccc(NC(=O)N2Cc3ccccc3-n3cccc3C2c2ccccc2)c1 (stereo unspecified)	none
CC(N)c1cccc(Cl)c1Cl (stereo unspecified)	Methyltransferases active
CC(C)c1cccc(C(C)C)c1O	none
CCc1ccc(C2c3cccn3-c3ccccc3CN2C(=O)Nc2cccc(C(F)(F)F)c2)cc1 (stereo unspecified)	none
COc1ccc(C2c3cccn3-c3ccccc3CN2C(=O)Nc2ccc3c(c2)OCCO3)cc1 (stereo unspecified)	none
Cc1ccccc1NC(=O)N1Cc2ccccc2-n2cccc2C1C (stereo unspecified)	none
CCc1ccc(C2c3cccn3-c3ccccc3CN2C(=O)Nc2cccc(Br)c2)cc1 (stereo unspecified)	none
O=C1Nc2ccc3ncsc3c2/C1=C/c1cnc[nH]1	Methyltransferases active
C[C@H]1CCC[C@H](O)CCC/C=C/c2cc(O)cc(O)c2C(=O)O1	Methyltransferases active
c1ccc2c(N3CCNCC3)cccc2c1	Methyltransferases active
CCCN1CCO[C@H]2c3cc(O)ccc3OC[C@@H]21	none
CCOc1ccc(C2c3cccn3-c3ccccc3CN2C(=O)Nc2cccc(OC)c2)cc1 (stereo unspecified)	none
CCc1ccccc1NC(=O)N1Cc2ccccc2-n2cccc2C1C(C)C (stereo unspecified)	none
NCCc1ccc(O)cc1	Methyltransferases active
CCOc1ccc(C2c3cccn3-c3ccccc3CN2C(=O)Nc2cc(F)ccc2F)cc1 (stereo unspecified)	none
COCCCNC(=O)N1Cc2ccccc2-n2cccc2C1c1cc(F)cc(F)c1 (stereo unspecified)	none
Cc1c2ccncc2c(C)c2c1[nH]c1ccccc12	Methyltransferases active
Cc1ccc(NC(=O)N2Cc3ccccc3-n3cccc3C2c2ccc(Cl)cc2)cc1C (stereo unspecified)	none
CCC1c2cccn2-c2ccccc2CN1C(=O)Nc1ccc(C)c(F)c1 (stereo unspecified)	none
Cc1ccc(CNC(=O)N2Cc3ccccc3-n3cccc3C2c2ccc(N(C)C)cc2)cc1 (stereo unspecified)	none
Cc1[nH]c2ccc(Cl)cc2c1CCN(C)C	Methyltransferases active
COc1ccc(NC(=O)N2Cc3ccccc3-n3cccc3C2c2ccc(F)cc2)cc1 (stereo unspecified)	none
CCc1ccc(C2c3cccn3-c3ccccc3CN2C(=O)Nc2cc(C)ccc2OC)cc1 (stereo unspecified)	none
CCC1c2cccn2-c2ccccc2CN1C(=O)Nc1ccc(C)c(Cl)c1 (stereo unspecified)	none
COC(=O)CCNC(=O)N1Cc2ccccc2-n2cccc2C1c1ccc(SC)cc1 (stereo unspecified)	none
Cc1ccc(C2c3cccn3-c3ccccc3CN2C(=O)Nc2ccc(C)cc2C)cc1 (stereo unspecified)	none
NNC(=O)c1ccc(O)cc1	none
Cc1cc(C)cc(NC(=O)N2Cc3ccccc3-n3cccc3C2c2cccs2)c1 (stereo unspecified)	none
COc1ccc(NC(=O)N2Cc3ccccc3-n3cccc3C2c2cccs2)c(OC)c1 (stereo unspecified)	none
CC(C)CCNC(=O)N1Cc2ccccc2-n2cccc2C1C (stereo unspecified)	none
Cc1nccc2c1[nH]c1ccccc12	none
Cc1ccc(C)c(NC(=O)N2Cc3ccccc3-n3cccc3C2C)c1 (stereo unspecified)	none
CSc1ccc(C2c3cccn3-c3ccccc3CN2C(=O)Nc2ccc(C)cc2C)cc1 (stereo unspecified)	none
CNCCc1c[nH]c2ccc(O)cc12	none
CN(C)c1ccc(C2c3cccn3-c3ccccc3CN2C(=O)NCCc2ccccc2)cc1 (stereo unspecified)	none
CCCN1CCc2cc(O)cc3c2[C@H]1Cc1ccc(O)c(O)c1-3	Methyltransferases active
CCCN(CCC)[C@@H]1CCc2ccc3[nH]c(C#N)cc3c2C1	Methyltransferases active
COc1ccc(NC(=O)N2Cc3ccccc3-n3cccc3C2c2ccccc2Cl)cc1OC (stereo unspecified)	none
O=C(Nc1ccccc1Cl)N1Cc2ccccc2-n2cccc2C1c1ccc(F)cc1 (stereo unspecified)	none
Cn1nc(-c2ccc3ccccc3c2)cc1[C@H]1CN2CC[C@H]1C[C@@H]2CNC(=O)c1ccco1	none
O=C(NCc1ccc(F)cc1)N1Cc2ccccc2-n2cccc2C1c1ccc(F)cc1 (stereo unspecified)	none

Screens (PubChem)
